Shown are actives, neighbours in structure and some others; about 11% of the full set was active somewhere.
Sm TGR inh: blocks Schistosoma mansoni thioredoxin glutathione reductase; Q962Y6; purified TGR, DTNB reduction, TNB absorbance 405 nm; AID 485364; Potency, µM (series often up to 114 µM), usual class: inhibitors; 3% of 360,000 active; further: nearly all actives have a fitted effect of over 60% in size
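First, TGR (20 nM dispensed) and NADPH were mixed with compound. Second, a 15 min room-temperature incubation followed. Third, further NADPH and then DTNB were added to start the reaction. Finally, TNB absorbance was monitored kinetically.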
Pf growth 96h: inhibits malaria parasite growth, 96 h; AID 504834; P. falciparum luciferase reporter growth, 96 h; 6.9% of 320,000 active; Potency, µM (highest dose often 28.7 µM), actives largely listed as inhibitors
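P. falciparum expressing integrated firefly luciferase grown in erythrocytes (2% hematocrit, 0.05% parasitemia final) with compounds for 96 hours at 37 C, 5% CO2. Growth inhibition read as loss of luminescence after adding luciferase detection reagent.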
Pf growth 48h: P. falciparum growth inhibition at 48 hours (one generation); P. falciparum luciferase growth in erythrocytes, 48 h; Potency, µM (doses to about 28.7 µM), actives largely listed as inhibitors; 5.9% of 310,000 active; AID 504832
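In quantitative HTS format, infected erythrocytes bearing luciferase-reporter parasites were treated for a single generation at 37 C. Luminescence after adding detection reagent served as the growth measure.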
NS1 inh: inhibitors of influenza NS1 protein function; Potency, µM (titrated, usually from 46.1 µM); 0.4% of 270,000 active; AID 2326; calls by dose curve; further: actives are rising curves; nearly all actives have a fitted effect of over 50% in size
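OD600 was taken as the measure of yeast growth restored by compound in an NS1-expressing S. cerevisiae strain. Cells had been washed out of glucose medium and diluted 1:100 into galactose -URA medium, pH 6.0.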
AMA1 RON2 block: disrupts binding of P. falciparum AMA1 to RON2 | AlphaScreen AMA1-biotinylated RON2 peptide binding | Potency, µM (doses to about 58.2 µM), actives largely listed as inhibitors | 0.2% of 360,000 active; further: nearly all actives have a fitted effect of over 45% in size
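AMA1 (3D7) with his tag at 25 nM final met compounds first, then biotinylated RON2 peptide at 25 nM; detection used donor plus acceptor beads, 10 µg/mL apiece, read by AlphaScreen after 30 min at room temperature.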
Each line names hits and unclear results; the compound was inactive in the other large screens. Unless noted, the call rests on the fitted dose curve; in most records, active means well fitted curve in the direction sought with a large enough effect; inconclusive means small, poorly fitted or top-dose-only effect, or another doubt; inactive means no such curve, though single readings can be large; an effect the other way counts as inactive or inconclusive.

CC(NCc1ccccc1Cl)C(O)c1ccccc1 (stereo unspecified)	Pf growth 96h 7.4µM, Pf growth 48h 9.3µM
Clc1cccc(C2NCc3ccccc3-n3cccc32)c1 (stereo unspecified)	Pf growth 48h inconclusive
CCN(CC)S(=O)(=O)c1cccc(-c2nnc(SCC(=O)NC)n2N)c1	none
CC(C)(C)c1ccc(C(=O)NCC(c2cccnc2)N2CCc3ccccc3C2)cc1 (stereo unspecified)	none (no result: Pf growth 96h, Pf growth 48h, NS1 inh, AMA1 RON2 block)
CC1(C)SC2c3ccccc3C(=O)N2[C@@H]1C(=O)NC1CC1 (stereo partly specified)	none
COC(=O)C1=C(c2cccc(C#N)c2)C[C@@H]2CC[C@H]1N2C(=O)NCc1ccco1	Sm TGR inh 35.5µM (no result: NS1 inh)
COc1cccc(C2=CC(c3ccccc3)n3ncnc3N2)c1 (stereo unspecified)	Sm TGR inh 14µM, Pf growth 96h inconclusive, Pf growth 48h inconclusive (no result: AMA1 RON2 block)
Cc1ccc(-c2nnc(Nc3ccc(C(=O)N(C)C)cc3)c3ccccc23)cc1S(=O)(=O)NC(C)(C)CO	Pf growth 96h inconclusive, Pf growth 48h 2.3µM
CCc1ccc2nc3nc(C)cc(C)c3c(N)c2c1	Pf growth 96h 1.65µM, Pf growth 48h inconclusive
Cc1ccc(C)c(NC(=O)CSc2nc3nccnc3c(=O)n2CCc2c[nH]c3ccccc23)c1	none (no result: Pf growth 96h, Pf growth 48h, NS1 inh, AMA1 RON2 block)
Cc1ccc(C(=O)N2CCN(c3ccccc3O)CC2)cc1S(=O)(=O)N1CCCCC1	Pf growth 48h 13µM (no result: NS1 inh)
COc1ccc(-c2cn3nc(SCC(=O)Nc4ccccc4F)ccc3n2)cc1	none (no result: Pf growth 96h, Pf growth 48h, NS1 inh, AMA1 RON2 block)
COc1ccc2c(Sc3ccc(C)cc3)c(C(=O)NCc3ccc(F)cc3)[nH]c2c1	Sm TGR inh 45µM (no result: Pf growth 96h, Pf growth 48h, NS1 inh, AMA1 RON2 block)
O=C(CCl)Nc1ccc(-c2ccccc2)cc1	Sm TGR inh 4.47µM, Pf growth 96h 13.1µM, Pf growth 48h inconclusive (no result: NS1 inh)
O=C(O)C(c1ccccc1)C(c1ccccc1)c1ccccc1 (stereo unspecified)	Pf growth 96h inconclusive, AMA1 RON2 block inconclusive (no result: NS1 inh)
CC(=O)Nc1ccc(NC(=O)c2cc3sccc3n2Cc2ccc(Cl)cc2)cc1	none (no result: Pf growth 96h, Pf growth 48h, NS1 inh, AMA1 RON2 block)
CCOc1cc2c(cc1OCC)-n1cccc1C(c1cc(C)c(OC)cc1C)NC2 (stereo unspecified)	Pf growth 48h 6.6µM
CCc1cc2c(=O)c(-c3nc4ccccc4n3C)c(COCC(=O)O)oc2cc1O	none
CCn1c(COc2ccc3ccccc3c2C)nnc1SCC(=O)Nc1cccc(C(=O)O)c1	Pf growth 96h inconclusive
CC(C)(C)N=C(NS(=O)(=O)c1cccs1)c1ccccc1	none
COc1ccc([C@H]2CC(=O)C=C(c3ccccc3-c3ccccc3)C2)cc1	Pf growth 96h 13.1µM, Pf growth 48h inconclusive (no result: NS1 inh)
O=C1CS/C(=N/N=C\c2ccn[nH]2)N1	Pf growth 96h 1.85µM
O=C1CSC(c2cccnc2)N1CCc1ccccn1 (stereo unspecified)	none
COc1cccc(C2=CC(c3ccccc3)n3nnnc3N2)c1 (stereo unspecified)	none
O=C(NCCc1ccccc1)C1CCC(=O)N(Cc2cccc(C(F)(F)F)c2)C1 (stereo unspecified)	Sm TGR inh 89µM
CC(C)Oc1ccc(/C(O)=C2/C(=O)C(=O)N(CCCN3CCOCC3)C2c2ccncc2)cc1 (stereo unspecified)	none (no result: Sm TGR inh, Pf growth 96h, Pf growth 48h, AMA1 RON2 block)
CC(C)c1nc2ccc(C(=O)Nc3ccccc3F)cc2o1	none (no result: Pf growth 96h, Pf growth 48h, NS1 inh, AMA1 RON2 block)
CC1CC(C)CN(C(=O)C2CCN(S(=O)(=O)N3CCC4(CC3)OCCO4)CC2)C1 (stereo unspecified)	Pf growth 96h inconclusive
COc1ccc(CCC(=O)OCC(=O)NC(=O)c2ccc(Cl)cc2)cc1	none (no result: Sm TGR inh, Pf growth 96h, Pf growth 48h, NS1 inh)
CCOC(=O)CN1C(=O)C(Sc2n[nH]c(-c3cccc(C)c3)n2)CCc2ccccc21 (stereo unspecified)	Pf growth 96h 9.3µM, Pf growth 48h 13µM
CN1C(=O)[C@H]2[C@@H](C3CC3)N3C(=O)CN(CC4CC4)C(=O)[C@@]3(C)[C@H]2C1=O	none
COc1ccc2[nH]cc(S(=O)(=O)c3ccc(C(C)C)cc3)c(=O)c2c1	none (no result: NS1 inh)
CCOC(=O)N1CCN(C(=O)c2ccccc2NC(=O)c2ccc(C(C)(C)C)cc2)CC1	Pf growth 96h inconclusive, Pf growth 48h 10µM
C=CCN1CC(=O)N2C(C)c3[nH]c4ccccc4c3C[C@H]2C1=O (stereo partly specified)	none
CCOc1cc(C2NCc3ccccc3-n3cccc32)ccc1OC (stereo unspecified)	Pf growth 48h inconclusive
CCCCCCC(=O)O[C@H]1CC[C@H]2[C@@H]3CCC4CC(=O)C=C(C)[C@]4(C)[C@H]3CC[C@]12C (stereo partly specified)	Pf growth 96h 6.75µM, Pf growth 48h 4.78µM (no result: Sm TGR inh, NS1 inh, AMA1 RON2 block)
CCCCCn1c(NC(=O)c2ccco2)c(S(=O)(=O)c2ccc(C)cc2)c2nc3ccccc3nc21	Sm TGR inh inconclusive, Pf growth 96h inconclusive, Pf growth 48h 5.2µM
Oc1ccc(/C=N/N2CCCCC2)c(O)c1O	Sm TGR inh 35µM
O=C(NCCc1ccc(C(F)(F)F)cc1)C1CCC(=O)N(CCCN2CCCC2=O)C1 (stereo unspecified)	Pf growth 96h 15µM
COc1cccc(N2C(=O)[C@H]3C(C(=O)c4cnccn4)=NN[C@H]3C2=O)c1	Sm TGR inh 44.7µM
O=C(N/N=C/c1ccc(OCc2ccccc2)cc1)c1ccco1	Pf growth 96h 3.7µM, Pf growth 48h 1.85µM
Cc1ccc(-c2nnc(N3CCOCC3)c3ccccc23)cc1S(=O)(=O)NCC1CCCO1 (stereo unspecified)	Pf growth 48h 8.3µM
O=C(COc1ccc([N+](=O)[O-])cc1)Nc1cccc2nsnc12	Pf growth 96h inconclusive
COc1cc(C2NCc3ccccc3-n3cccc32)ccc1O (stereo unspecified)	Pf growth 96h inconclusive, Pf growth 48h 2.6µM, NS1 inh inconclusive
CCCCn1c(NC(=O)c2ccco2)c(C(=O)OCC)c2nc3ccccc3nc21	Sm TGR inh 25µM, Pf growth 96h inconclusive, Pf growth 48h inconclusive
CCN(CC(=O)Nc1ccc2c(c1)OCCO2)S(=O)(=O)c1ccccc1	none
O=[N+]([O-])c1ccc(-c2csc(N/N=C/c3cccnc3)n2)cc1	none
CN(C1CCCCC1)S(=O)(=O)c1ccc2c(c1)c(=O)c(C(=O)NCCCN1CCCC1)cn2C	Pf growth 96h 13.1µM (no result: Pf growth 48h)
C=CCn1c(C2CC2)n[nH]c1=S	none (no result: NS1 inh)
Cc1ccc(S(=O)(=O)N2CCC(C(=O)NC3CCCC3)CC2)cc1Cl	Pf growth 96h 1.3µM, Pf growth 48h inconclusive
COc1cc(F)ccc1CN1CCC(n2nccc2NC(=O)C2CCOC2)CC1 (stereo unspecified)	none
CCOC(=O)c1sc(NC(=O)CSc2nc(C)cc(-c3ccccc3)n2)c(C#N)c1C	none
COc1cc(/C=C/c2nc(C#N)c(N3CCC(C)CC3)o2)cc(OC)c1OC	none (no result: Pf growth 96h, Pf growth 48h, NS1 inh, AMA1 RON2 block)
CC(=O)c1cccc(NC(=O)CCn2c(=S)oc3ccccc32)c1	none
CC(C)(C)OC(=O)N1CCC(c2c(C(=O)NCC3CCN(C4CCCC4)C3)cnn2-c2ccc(F)cc2)CC1 (stereo unspecified)	Pf growth 48h 2.62µM
CCCC(=O)NC(c1ccc(OC)c(OC)c1)c1cc(Cl)c2cccnc2c1O (stereo unspecified)	Pf growth 96h inconclusive, Pf growth 48h 9.3µM (no result: Sm TGR inh)
COc1ccc(Cc2nnc(N/N=C/c3ccc(O)cc3O)[nH]c2=O)cc1OC	Pf growth 96h inconclusive, Pf growth 48h 4.15µM, NS1 inh inconclusive
